Measurements taken from paper PMC5540273 (PLoS ONE, 2017).
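Note: kd values determined as follow-up on hits from a single-replicate KINOMEscan panel screen.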

With `Fc1cc(Cl)ccc1Nc1ccnc2cc(-c3ccc(CN4CCCCC4)o3)ccc12` [GW560116] the Kd (SRC) was 4.4 µM.

With `O=C1NC(=O)C(N2CCc3ccccc32)=C1c1ccccc1Cl` [SB-373598] the Kd (SRMS) was greater than 10 µM and the Kd (TAOK2) was greater than 10 µM.

Work on `Cc1ccc(C(=O)Nc2ccc(Nc3ccnc4cc(-c5ccccn5)ccc34)cc2O)cc1.Cl` [GW440146] yielded a Kd (SRMS) of 0.35 µM.

`COc1cccc(-c2cc(-c3c[nH]nc3-c3ccccn3)ccn2)c1` [GW680338] gave a Kd (SRPK1) greater than 10 µM.

`CS(=O)(=O)c1ccc(-c2nc3n(c2-c2ccncc2)CCC3)cc1` [SKF-105942] showed a Kd (STK16) greater than 10 µM.

With `COc1cc2ncn(-c3cc(OCC4CCCO4)c(C(N)=O)s3)c2cc1OC` (stereo not drawn) [GSK204607] the Kd (STK35) was 3.6 µM.

Work on `Cl.O=C(Nc1cccc(-c2nn3ncccc3c2-c2ccnc(Nc3cccnc3)n2)c1)c1c(F)cccc1F` [GSK312879] yielded a Kd (STK36) of 0.098 µM.

`Cc1ccccc1-n1cnc2c(N)ncnc21` [SKF-97510] was tested, and the Kd (SYK) was greater than 10 µM.
